The source of these data is PubChem BioAssay.

A short description of experiment [1]: inhibitors of TNFa-induced NFkB p65 translocation, primary screen, imaging, HUVEC, MLSMR starter and 10KST1 sets (AID 438;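 active = inhibition above 20% together with a positive visual image hit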;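 also: compound added about 3h40 before a 20 min TNFalpha stimulation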;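 as to inhibition: signal is the nuclear over cytoplasmic p65 intensity ratio per well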). The conditions noted are these: HUVEC TNFa-induced p65 nuclear translocation; cell count: measured here: nuclei count (cytotoxicity indicator), at 2.08 µM; inhibition: at 2 µM, stronger effect = higher value, 0% TNFa-plus-vehicle, 100% no-TNFa wells.

Experiment [2] is described as follows: inhibitors of mutant huntingtin aggregation, primary screen, imaging, exon1htt(103Q)mCFP cells, high-content imaging (AID 483;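 active = visual image review flags a hit and inhibition of aggregation exceeds 20%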;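 also: compound exposure lasted 3 days before fixation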;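 as to nuclei count: percent of the per-plate median nuclei count of sample wells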). The conditions noted are these: exon1htt(103Q)mCFP cell line, aggregate imaging, at 2 µM; inhibition of aggregation: stronger effect = higher value; nuclei count: measured here: cell count, toxicity.
Experiment [3] can be described thus: inhibitors of E-selectin induction by TNFa, primary screen, imaging, HUVEC, immunofluorescence, MLSMR starter and 10KST1 sets (AID 487;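 active = visually confirmed hit in the image check and inhibition above 20%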;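 as to inhibition: signal is fraction of cell area covered by stained E-selectin grains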;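 as to nuclei count: 100% = median nuclei count of all wells on the same plate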). The conditions noted are these: HUVEC TNFalpha-induced E-selectin immunofluorescence imaging, at 2 µM; inhibition: stronger effect = higher value; nuclei count: measured here: cell number, toxicity.
Experiment [4] addresses Voltage-gated potassium channel subunit beta-2 (Rattus norvegicus) (UniProt P62483). Description: KvBeta enzyme negative modulators, primary screen, biochemical, NADPH fluorescence (AID 622;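 active = fluorescence slope higher than the sample average by over 3 SD, cut at about -0.22 in these data, passing the limit was not always enough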;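 also: slope of raw intensity against log time taken from 70 to 1610 s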). The conditions noted are these: recombinant KvBeta, 4-cyanobenzaldehyde reduction, at 10 µM, stronger effect = higher value.
For experiment [5] the target is unchanged. The experiment can be described thus: KvBeta positive modulators, primary screen, biochemical, NADPH fluorescence (AID 623;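 active = NADPH fluorescence slope more negative than the mean of all samples by about 3 SD, 99.7% confidence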;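 also: fluorescence intensity change per second fitted from 20 to 320 s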). The conditions noted are these: Recombinant KvBeta, NADPH fluorescence decrease slope, 10 min; at 10 µM; stronger effect = lower value.
Experiment [6] has as its target Alpha-2C adrenergic receptor (Homo sapiens) (UniProt P18825). Description: modulators of alpha2C/GIRK thallium flux, primary screen, cell-based, HEK293 alpha2C/GIRK1/2 (AID 624;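 active = fluorescence slope after compound addition differing from the mean of all screened samples at 99.7% confidence, in either direction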;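 also: slope of fluorescence ratio to pre-addition baseline per second over 15 to 24 s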). The conditions noted are these: thallium flux BTC fluorescence, at 10 µM, actives lie on both sides.
Experiment [7] can be described thus: inhibitors of Sendai virus-induced IRF3 signaling, primary screen, TLR/RLR signaling modifier project, cell-based, Sendai virus stimulus, luciferase, 10K MLSCN set (AID 602276).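 Also: firefly luciferase from ISG56 promoter only with Renilla not read in this screen; 0% = Sendai virus plus DMSO and 100% = medium plus DMSO without virus.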 The conditions noted are these: HEK293 RL24 IRF3 luciferase reporter, at 10 µM, stronger effect = higher value. For orientation: Reporter assays use an easily measured gene product as a stand-in for the process of interest.

A short description of experiment [8]: inhibitors of poly I:C-induced TLR3 signaling, primary screen, cell-based, poly I:C stimulus, luciferase, 10K MLSCN set (AID 602277;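 active = inhibition of the reporter signal at or above 50%; inactive = inhibition below 50%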). The conditions noted are these: HEK293-TLR3 RL24 IRF3 luciferase reporter, at 10 µM, stronger effect = higher value.

The source made the active and inactive calls.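 The calls were made as follows, unless noted: active = inhibition at or above 50% at 10 µM; inactive = inhibition below 50%.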

Sequence of Voltage-gated potassium channel subunit beta-2 (Rattus norvegicus) (P62483 whole entry, looked up): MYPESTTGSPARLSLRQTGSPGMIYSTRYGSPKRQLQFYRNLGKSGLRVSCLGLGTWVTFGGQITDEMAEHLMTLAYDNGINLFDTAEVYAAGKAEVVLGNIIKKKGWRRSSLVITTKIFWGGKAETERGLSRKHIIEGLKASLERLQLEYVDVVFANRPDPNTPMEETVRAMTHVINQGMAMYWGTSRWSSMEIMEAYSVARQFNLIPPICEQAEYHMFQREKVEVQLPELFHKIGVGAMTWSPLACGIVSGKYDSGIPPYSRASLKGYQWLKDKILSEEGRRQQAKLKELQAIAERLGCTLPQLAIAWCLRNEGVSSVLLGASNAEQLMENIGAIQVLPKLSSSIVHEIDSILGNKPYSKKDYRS
Sequence of Alpha-2C adrenergic receptor (Homo sapiens) (P18825 whole entry, looked up): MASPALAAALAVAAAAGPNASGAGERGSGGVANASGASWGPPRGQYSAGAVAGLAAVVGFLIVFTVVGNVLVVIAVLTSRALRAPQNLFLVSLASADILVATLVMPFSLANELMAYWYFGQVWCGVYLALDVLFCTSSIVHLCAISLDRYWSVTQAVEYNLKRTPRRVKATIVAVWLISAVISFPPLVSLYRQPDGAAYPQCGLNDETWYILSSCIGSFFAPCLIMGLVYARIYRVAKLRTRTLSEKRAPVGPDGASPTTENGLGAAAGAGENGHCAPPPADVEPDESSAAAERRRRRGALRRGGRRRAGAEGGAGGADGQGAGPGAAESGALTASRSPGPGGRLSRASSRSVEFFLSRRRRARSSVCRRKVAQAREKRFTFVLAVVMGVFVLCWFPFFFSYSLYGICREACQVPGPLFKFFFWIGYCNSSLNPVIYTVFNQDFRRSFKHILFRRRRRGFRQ

By inhibition is commonly meant the relative decrease from the control value, in per cent. Turning to `NC(=O)C1(N2CCCCC2)CCN(CC(=O)Nc2cc(Cl)ccc2Cl)CC1`, in experiment [1], the cell count was determined as 357. Also, the inhibition in experiment [1] was -3% (inactive); in experiment [3], 26.7% (inactive); in experiment [7], -15.6% (inactive); in experiment [8], -7.63% (inactive). Further, the inhibition of aggregation in experiment [2] is 14.8% (inactive). Moreover, the nuclei count in experiment [2] came out at 86.2%; in experiment [3], 74.8%. Besides, in experiment [4], the fluorescence slope was -0.583 (inactive). For the same compound, in experiment [5], the NADPH fluorescence slope was -5.7e-05 (inactive). In addition, the slope in experiment [6] was 0.00416 (inactive).
Regarding `CN1CCN(c2ncnc3c2cnn3-c2ccc(Cl)cc2)CC1`, the cell count in experiment [1] turned out to be 688. Moreover, the inhibition in experiment [1] is -8.5% (inactive); in experiment [3], -27.8% (inactive); in experiment [7], 15.5% (inactive); in experiment [8], 6.85% (inactive). Further, in experiment [2], the inhibition of aggregation is -0.6% (inactive). The values for the nuclei count in experiment [2] and in experiment [3] were 116% and 122%, respectively. The fluorescence slope in experiment [4] is -0.591 (inactive). In addition, the NADPH fluorescence slope in experiment [5] was 1.6e-05 (inactive). Besides, the slope in experiment [6] is 0.00771 (inactive).
In the case of `CC1=C(C)C(=O)NC(Nc2nc(C)c3cc(C)cc(C)c3n2)N1` (centres undefined), the cell count in experiment [1] came out at 540. For the same compound, the inhibition in experiment [1] was -14.3% (inactive); in experiment [3] it was 5.2% (inactive); in experiment [7] it was 7.09% (inactive); in experiment [8], -49.5% (inactive). In experiment [2], the inhibition of aggregation was -9.7% (inactive). The nuclei count is 103% in experiment [2] and 115% in experiment [3]. In addition, the fluorescence slope in experiment [4] was -0.285 (inactive). Besides, the NADPH fluorescence slope in experiment [5] is -2.3e-05 (inactive). Moreover, the slope in experiment [6] was 0.00676 (inactive).
As to `O=C1COc2ccc(C(=O)COC(=O)CCc3ccc(S(=O)(=O)N4CCOCC4)cc3)cc2N1`, in experiment [1], the cell count was 410. Further, the inhibition is -1.9% (inactive) in experiment [1], -119% (inactive) in experiment [3], 4.84% (inactive) in experiment [7] and 23.5% (inactive) in experiment [8]. Besides, the inhibition of aggregation in experiment [2] was 12.6% (inactive). Besides, the nuclei count in experiment [2] was determined as 90.4%; in experiment [3], 104%. The fluorescence slope in experiment [4] is -0.37 (inactive). In experiment [5], the NADPH fluorescence slope is -5.9e-05 (inactive). For the same compound, the slope in experiment [6] is 0.00618 (inactive).
`CCCCn1c(SCC(=O)OCC)nc2c1c(=O)[nH]c(=O)n2C`: in experiment [1], the cell count came out at 611. For the same compound, the inhibition was -0.3% (inactive) in experiment [1], 7.7% (inactive) in experiment [3], 13.7% (inactive) in experiment [7] and 21.6% (inactive) in experiment [8]. In addition, the inhibition of aggregation in experiment [2] was 5.2% (inactive). Also, the figures for the nuclei count in experiment [2] and in experiment [3] were 97.5% and 84.3%, respectively. For the same compound, in experiment [4], the fluorescence slope was -0.499 (inactive). In addition, the NADPH fluorescence slope in experiment [5] was -2.6e-05 (inactive). In experiment [6], the slope was 0.00682 (inactive).
In the case of `O=C(CSc1nnc(-c2cccs2)o1)NCC1CN(Cc2ccccc2)CCO1` (centres undefined), the cell count in experiment [1] was 669. Moreover, the inhibition in experiment [1] is 7.8% (inactive); in experiment [3], -87.4% (inactive); in experiment [7] it was -0.491% (inactive); in experiment [8], -12.1% (inactive). The inhibition of aggregation in experiment [2] was 4.9% (inactive). Moreover, the nuclei count came out at 92.2% in experiment [2] and 140% in experiment [3]. Also, the fluorescence slope in experiment [4] is -0.607 (inactive). Further, in experiment [5], the NADPH fluorescence slope was -6.7e-06 (inactive). Further, in experiment [6], the slope was 0.00563 (inactive).
For `CO/C([O-])=N/c1c[n+](-c2ccc(C)cc2)no1`, the cell count in experiment [1] stood at 711. The inhibition was -18.1% (inactive) in experiment [1], -3.6% (inactive) in experiment [3], -8.44% (inactive) in experiment [7] and -40% (inactive) in experiment [8]. In experiment [2], the inhibition of aggregation was -9.2% (inactive). Also, the nuclei count in experiment [2] was found to be 104%; in experiment [3], 113%. In addition, in experiment [4], the fluorescence slope was -0.471 (inactive). Besides, the NADPH fluorescence slope in experiment [5] is -4.7e-05 (inactive). In experiment [6], the slope was 0.00685 (inactive).
Consider `Cn1nc(-c2ccc(N3CCCCC3)c(NC(=O)c3ccco3)c2)c2ccccc2c1=O`, for which, in experiment [1], the cell count came to 672. In addition, the inhibition in experiment [1] was -15.6% (inactive); in experiment [3] it was 32.2% (inactive); in experiment [7], 13.4% (inactive); in experiment [8] it was 75.2% (active). The inhibition of aggregation in experiment [2] is -14.2% (inactive). The nuclei count in experiment [2] turned out to be 62.8%; in experiment [3], 84.4%. For the same compound, the fluorescence slope in experiment [4] was -0.5 (inactive). The NADPH fluorescence slope in experiment [5] is -5.2e-06 (inactive). The slope in experiment [6] was 0.00571 (inactive).
For the compound `Cc1ccc2c(c1)-c1c(cnn1CC(=O)Nc1ccccc1N1CCN(C)CC1)CO2`, the cell count in experiment [1] is 521. Further, the inhibition was -10.8% (inactive) in experiment [1], -3.4% (inactive) in experiment [3], 3.02% (inactive) in experiment [7] and 7.29% (inactive) in experiment [8]. In addition, in experiment [2], the inhibition of aggregation is -22% (inactive). Moreover, the nuclei count in experiment [2] was determined as 66.8%; in experiment [3], 108%. Further, the fluorescence slope in experiment [4] is -0.507 (inactive). The NADPH fluorescence slope in experiment [5] is -9e-06 (inactive). For the same compound, the slope in experiment [6] is 0.00599 (inactive).
`CCOc1cc(C2NC(=O)N(C)C(C)=C2C(=O)OC)cc(Br)c1O` (centres undefined): in experiment [1], the cell count came to 620. Also, the inhibition in experiment [1] is -17.6% (inactive); in experiment [3] it was -13.7% (inactive); in experiment [7], -0.511% (inactive); in experiment [8], 5.13% (inactive). The inhibition of aggregation in experiment [2] was -9.6% (inactive). The nuclei count in experiment [2] was 110%; in experiment [3], 104%. Besides, the fluorescence slope in experiment [4] is -0.611 (inactive). The NADPH fluorescence slope in experiment [5] is -4.2e-05 (inactive). Moreover, the slope in experiment [6] is 0.00546 (inactive).
In the case of `O=C(Nc1cccc2ccccc12)c1ccc(Br)o1`, the cell count in experiment [1] was 638. Further, the inhibition in experiment [1] was 5.6% (inactive); in experiment [3], 18.2% (inactive); in experiment [7] it was 2.74% (inactive); in experiment [8] it was 19.8% (inactive). Besides, the inhibition of aggregation in experiment [2] was 7.9% (inactive). The figures for the nuclei count in experiment [2] and in experiment [3] were 104% and 94.7%, respectively. Besides, the fluorescence slope in experiment [4] is -0.437 (inactive). Besides, in experiment [5], the NADPH fluorescence slope is -1.5e-05 (inactive). Also, the slope in experiment [6] is 0.00359 (inactive).
For the compound `O=C(COC(=O)c1cc(S(=O)(=O)N2CCOCC2)cs1)c1ccccc1`, the cell count in experiment [1] was 692. Besides, the inhibition in experiment [1] is -5.5% (inactive); in experiment [3], -88.5% (inactive); in experiment [7] it was 11.5% (inactive); in experiment [8], 29.5% (inactive). In addition, in experiment [2], the inhibition of aggregation was -9.6% (inactive). Further, the values for the nuclei count in experiment [2] and in experiment [3] were 103% and 114%, respectively. Also, the fluorescence slope in experiment [4] was -0.485 (inactive). The NADPH fluorescence slope in experiment [5] is -5.8e-05 (inactive). Also, the slope in experiment [6] is 0.00656 (inactive).
`Cc1c(N=C2SCC(=O)N2c2c(C)n(C)n(-c3ccccc3)c2=O)c(=O)n(-c2ccccc2)n1C`: the cell count in experiment [1] came to 592. Moreover, the inhibition in experiment [1] is 4.1% (inactive); in experiment [3], -66.8% (inactive); in experiment [7], 2.44% (inactive); in experiment [8], 13.3% (inactive). Also, the inhibition of aggregation in experiment [2] is -7.8% (inactive). Besides, the figures for the nuclei count in experiment [2] and in experiment [3] were 113% and 116%, respectively. Further, the fluorescence slope in experiment [4] is -0.482 (inactive). The NADPH fluorescence slope in experiment [5] was -3e-05 (inactive). Also, the slope in experiment [6] was 0.00551 (inactive).
Regarding `CCC(=O)N1CCN(CCN=CC2=C(O)CC(C)(C)CC2=O)CC1`, the cell count in experiment [1] was determined as 476. Also, the inhibition in experiment [1] was 4% (inactive); in experiment [3], 5.8% (inactive); in experiment [7], 8.29% (inactive); in experiment [8], 11.4% (inactive). The inhibition of aggregation in experiment [2] was 1.1% (inactive). The nuclei count in experiment [2] was found to be 105%; in experiment [3], 111%. For the same compound, the fluorescence slope in experiment [4] is -0.518 (inactive). The NADPH fluorescence slope in experiment [5] is -2.4e-05 (inactive). In experiment [6], the slope is 0.00473 (inactive).
